Experimental data from PubChem BioAssay (NCI).
About 79,000 compounds went through this panel and 15% of them were active in at least one assay; those are over-represented in the sample as a whole. Active and inactive are the calls of the source. Cut-off read from the data, not from the text of the source: active = growth inhibition above about 70%; inactive = the rest.

Columns and labels:
[1] = NCI Yeast Anticancer Drug Screen. Data for the rad50 strain (AID 155);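 note: 0% = growth of vehicle-only cultures of the same strain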; details: S. cerevisiae rad50 strain growth inhibition, stronger effect = higher value
In short: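 Growth of the mutant yeast was measured after compound exposure and referenced to vehicle-treated cultures.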

[2] = NCI Yeast Anticancer Drug Screen. Data for the mec2-1 strain (AID 157); details: S. cerevisiae mec2-1 strain, stronger effect = higher value
In short: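 Each compound was tested on mec2-1 yeast, a strain altered in DNA damage repair or cell cycle control. Growth inhibition is reported relative to vehicle.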

[3] = NCI Yeast Anticancer Drug Screen. Data for the sgs1 mgt1 strain (AID 161);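 note: 0% = growth of cultures given vehicle only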; details: S. cerevisiae sgs1 mgt1 strain, stronger effect = higher value
In short: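 Test agents were incubated with a DNA-repair-mutant yeast strain. Growth was then read and compared against vehicle-treated controls.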

[4] = NCI Yeast Anticancer Drug Screen. Data for the cln2 rad14 strain (AID 165);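 note: 0% = growth equal to vehicle treated cultures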; details: S. cerevisiae cln2 rad14 strain, stronger effect = higher value
In short: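 Test compounds were added to cln2 rad14 yeast cultures; inhibition of growth was then determined by comparison with vehicle treatment.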

[5] = NCI Yeast Anticancer Drug Screen. Data for the bub3 strain (AID 167); details: S. cerevisiae bub3 mutant strain, stronger effect = higher value
In short: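 Whole-cell yeast assay. The mutant strain was incubated with compounds, and growth inhibition was determined by comparison with vehicle-treated cells.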

[6] = NCI Yeast Anticancer Drug Screen. Data for the mlh1 rad18 strain (AID 175); details: S. cerevisiae mlh1 rad18 strain growth inhibition, stronger effect = higher value
In short: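 Inhibition values reflect reduced growth of mutant yeast versus vehicle-treated controls following compound exposure; the mutations affect DNA damage repair.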

[7] = at 5.0 µM (retest, dose inferred, filed as 0.5)
[8] = at 50.0 µM (retest, dose inferred, filed as 5.0)

Measured: growth inhibition

CC(C)N(CN1C(=O)N/C(=C/c2cccc(/C=C3/NC(=O)N(CN(C(C)C)C(C)C)C3=O)c2)C1=O)C(C)C
inactive: [1]; [7] 7% | [1]; [8] 8% | [1]; at 50.0 µM 21% | [2]; [7] -15% | [2]; [8] -11% | [2]; at 50.0 µM 2.95% | [3]; [7] -1% | [3]; [8] 3% | [3]; at 50.0 µM -2.5% | [4]; [7] -19% | [4]; [8] -15% | [4]; at 50.0 µM 63.4% | [5]; [7] 12% | [5]; [8] 30% | [5]; at 50.0 µM 17.6% | [6]; [7] 7% | [6]; [8] 8% | [6]; at 50.0 µM -4.65%

CC(C)C(=O)NNc1ccccc1
inactive: [1]; [7] 28% | [2]; [7] 1% | [2]; [8] 57% | [2]; at 50.0 µM 34.2% | [3]; [7] 18% | [4]; [7] 15% | [4]; [8] 67% | [5]; [7] 21% | [6]; [7] 39%
active: [1]; [8] 77% | [1]; at 50.0 µM 93.1% | [3]; [8] 70% | [3]; at 50.0 µM 87.2% | [4]; at 50.0 µM 93.2% | [5]; [8] 95% | [5]; at 50.0 µM 70.4% | [6]; [8] 92% | [6]; at 50.0 µM 83.2%

CCCCC(CC)(CCC)CCN (stereo not given)
inactive: [1]; [7] 1% | [1]; at 50.0 µM 1.65% | [2]; [7] 1% | [2]; [8] 65% | [2]; at 50.0 µM 1.75% | [3]; [7] 1% | [3]; [8] 30% | [3]; at 50.0 µM 16.6% | [4]; [7] 4% | [4]; [8] 36% | [4]; at 50.0 µM 32% | [5]; [7] -3% | [5]; [8] 67% | [5]; at 50.0 µM -5.95% | [6]; [7] -1% | [6]; at 50.0 µM 31.4%
active: [1]; [8] 93% | [6]; [8] 83%

O=C1C=CC(=O)C(Sc2ccccc2)=C1
active: [1]; [8] 98% | [1]; at 50.0 µM 96.8% | [2]; [8] 99% | [2]; at 50.0 µM 98.9% | [3]; [8] 98% | [3]; at 50.0 µM 89.5% | [4]; [8] 93% | [4]; at 50.0 µM 93.3% | [5]; [8] 99% | [5]; at 50.0 µM 94.1% | [6]; [8] 98% | [6]; at 50.0 µM 95.3%
inactive: [1]; [7] -3% | [2]; [7] 7% | [3]; [7] -4% | [4]; [7] -14% | [5]; [7] -10% | [6]; [7] 24%

COC1CCC(O)C(CO)O1 (stereo not given)
active: [1]; [7] 100% | [1]; [8] 99% | [1]; at 50.0 µM 99.5% | [2]; [7] 100% | [2]; [8] 99% | [2]; at 50.0 µM 99.6% | [3]; [7] 100% | [3]; [8] 99% | [3]; at 50.0 µM 99.7% | [4]; [7] 100% | [4]; [8] 99% | [4]; at 50.0 µM 99.6% | [5]; [7] 99% | [5]; [8] 99% | [5]; at 50.0 µM 99.5% | [6]; [7] 99% | [6]; [8] 99% | [6]; at 50.0 µM 99.5%

Nc1n[n+](-c2ccccc2)no1
inactive: [1]; [7] 34% | [1]; at 50.0 µM 61% | [2]; [7] 16% | [2]; [8] 46% | [2]; at 50.0 µM 33.4% | [3]; [7] 24% | [3]; [8] 60% | [3]; at 50.0 µM 56.6% | [4]; [7] 45% | [4]; [8] 59% | [4]; at 50.0 µM 23% | [5]; [7] 43% | [5]; [8] 59% | [5]; at 50.0 µM 45.2% | [6]; [7] 31% | [6]; [8] 68%
active: [1]; [8] 81% | [6]; at 50.0 µM 70.6%

Nc1ccc(/C=C/c2ccccc2)cc1
active: [1]; at 50.0 µM 87.5% | [2]; at 50.0 µM 80.3% | [3]; at 50.0 µM 81.5% | [4]; at 50.0 µM 82.8% | [5]; at 50.0 µM 95.5% | [6]; [8] 73% | [6]; at 50.0 µM 94%
inactive: [1]; [7] 3% | [1]; [8] 61% | [2]; [7] -9% | [2]; [8] 33% | [3]; [7] -2% | [3]; [8] 47% | [4]; [7] -10% | [4]; [8] 45% | [5]; [7] -2% | [5]; [8] 44% | [6]; [7] 3%

N=C(N)SC1c2ccccc2-c2cc([N+](=O)[O-])ccc21 (stereo not given)
active: [1]; [8] 98% | [1]; at 50.0 µM 97.7% | [2]; [8] 98% | [2]; at 50.0 µM 98.1% | [3]; [8] 98% | [3]; at 50.0 µM 98.6% | [4]; [8] 98% | [4]; at 50.0 µM 97.8% | [5]; [8] 99% | [5]; at 50.0 µM 98% | [6]; [8] 99% | [6]; at 50.0 µM 98.5%
inactive: [1]; [7] 29% | [2]; [7] 13% | [3]; [7] 22% | [4]; [7] 14% | [5]; [7] 11% | [6]; [7] 17%

Clc1ccc(-c2nc3ccc(Cl)cc3[nH]2)cc1
inactive: [1]; [7] -2% | [2]; [7] -3% | [3]; [7] -5% | [3]; at 50.0 µM -30.9% | [4]; [7] 0% | [5]; [7] 19% | [6]; [7] -38% | [6]; [8] 54% | [6]; at 50.0 µM 35.3%
active: [1]; [8] 90% | [1]; at 50.0 µM 76.8% | [2]; [8] 88% | [2]; at 50.0 µM 86.7% | [3]; [8] 93% | [4]; [8] 92% | [4]; at 50.0 µM 84.3% | [5]; [8] 96% | [5]; at 50.0 µM 88%

O=C(Nc1c(Cl)cccc1Cl)Oc1cccc2cccnc12
active: [1]; [8] 97% | [1]; at 50.0 µM 88.5% | [2]; [8] 98% | [2]; at 50.0 µM 90.6% | [3]; [8] 99% | [3]; at 50.0 µM 90.6% | [4]; [8] 98% | [4]; at 50.0 µM 88% | [5]; [8] 96% | [5]; at 50.0 µM 89.4% | [6]; [8] 97% | [6]; at 50.0 µM 88.3%
inactive: [1]; [7] 58% | [2]; [7] 35% | [3]; [7] 60% | [4]; [7] 20% | [5]; [7] 42% | [6]; [7] 57%
